PubChem BioAssay AID431 (Sanford-Burnham Center for Chemical Genomics, 2006)
Among all 63,000 compounds or so, about 1,100 (1.7%) were called active.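 Rule for the calls: active = compounds whose percent cytotoxicity in the single-dose primary screen, scaled between solvent and toxic-drug controls, exceeds 50; inactive = the rest.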 What follows is part of a selection rich in actives, with near analogues and random picks from the rest. Results with a measured potency or affinity are listed apart.

assay: cytotoxicity in KRAS-transformed pancreatic duct cells, primary screen, cell-based, fluorescence, HTS (AID 431); settings: HPDE-C7K KRASV12 cells, Alamar Blue viability, 48 h; at 10 µM; hits give high values;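 note: 0% = DMSO solvent wells and 100% = doxorubicin-treated wells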

SMILES | cytotoxicity
COC(=O)/C=C1\NCCSC1=O | 35.9% (inactive)
O=C(CCc1ccccc1)Nc1ccc(NC(=O)c2ccco2)cc1 | -8.3% (inactive)
COc1ccc(C(=O)CSC2=C(C#N)C3(CCCCC3)C(C#N)=C(N)N2)cc1 | 30.1% (inactive)
COc1ccc(-n2c(SCC(=O)c3c(N)n(C)c(=O)n(C)c3=O)nc3ccccc32)cc1 | 7.4% (inactive)
N#Cc1nc(COc2ccc(-c3ccccc3)cc2)oc1NCc1cccnc1 | 83.1% (active)
Cc1ccc(C(c2nnnn2C(C)(C)C)N(Cc2ccco2)Cc2cccs2)cc1 (centres undefined) | 1.5% (inactive)
Cc1ccccc1N1CCN(C(=O)C2CCCCC2)CC1 | -1% (inactive)
CCOC(=O)C1CCCN(CCC(C)c2ccccc2)C1 (centres undefined) | 20.5% (inactive)
O=C(O)c1ccc(N2CCCCC2)cc1 | -1.2% (inactive)
Cc1ccc(S(=O)(=O)NC2CCOC(C)(C)C2)cc1 (centres undefined) | -15.4% (inactive)
Cc1ccc(C)c(S(=O)(=O)NC(CCC(N)=O)C(=O)O)c1 (centres undefined) | 5% (inactive)
O=C(NCc1ccccc1)N1CCN(c2ccc(Cl)c(Cl)c2)CC1 | -1.9% (inactive)
COc1ccc(C(=O)N2CCN(c3cccc(Cl)c3)CC2)c(OC)c1 | 50.5% (active)
COCCCN1C(=O)c2[nH]nc(-c3ccccc3O)c2C1c1ccc(Cl)cc1 (centres undefined) | 62.9% (active)
CCOC(=O)c1[nH]c(C)c(C(=O)Nc2ccccc2C)c1C | 45.7% (inactive)
CCC(C)(C)n1nnnc1C(c1cc2ccc(C)cc2[nH]c1=O)N(Cc1cccnc1)Cc1ccco1 (centres undefined) | 14.1% (inactive)
CCOC(=O)C1CCCN(S(=O)(=O)Cc2ccccc2)C1 (centres undefined) | -14.4% (inactive)
O=C(O)c1c(-c2ccccc2)c2oc3ccccc3c2[nH]c1=O | 81.6% (active)
CN(c1ccc(O)cc1)c1nc(-c2ccccc2)cs1 | 4.5% (inactive)
Cc1nnc(SCC(=O)n2c3c(c4ccccc42)CCCC3)s1 | 6.2% (inactive)
Cc1ccccc1-n1c(C)nnc1SCC(=O)N1CC(=O)Nc2ccccc21 | -8.9% (inactive)
O=C(Nc1nc(-c2cccs2)c(-c2ccccc2)s1)c1ccco1 | 58.9% (active)
O=C(c1ccc(Cn2cc(Cl)cn2)o1)N1CCN(Cc2ccc3c(c2)OCO3)CC1 | 12% (inactive)
CCCCc1n[nH]c2c1C(=O)CC(C)(C)C2 | 1.2% (inactive)
COc1ccc(NC(=O)CN2CCN(S(=O)(=O)c3ccc(C(C)C)cc3)CC2)cc1OC | -1.5% (inactive)

SMILES | cytotoxicity
CCOc1ccc2noc3c2c1C(=O)c1ccccc1-3 | 23.3% (inactive)
COc1cccc(C(=O)Nc2nnc(-c3ccc(Cl)cc3)o2)c1 | 85% (active)
CC(=O)N[C@H]1C[C@@H]1c1ccccc1 | 6.6% (inactive)
Nc1ccc(N2CCCCC2)cc1N1CCCCC1 | 34.3% (inactive)
CC(=O)N1CCc2cc(S(=O)(=O)NC(CC(C)C)C(=O)Nc3ccc4c(c3)OCCO4)ccc21 (centres undefined) | 7.7% (inactive)
CC(C)c1ccc(Nc2nc(NCc3ccco3)nc(N3CCOCC3)n2)cc1 | 35.8% (inactive)
CCOc1ccc(-c2nnn(CC(=O)Nc3cc(OC)cc(OC)c3)n2)cc1OCC | -1.3% (inactive)
O=C(Nn1c(C2CC2)nc2ccccc2c1=O)c1ccco1 | -1.6% (inactive)
O=c1[nH]c2cc3c(cc2cc1CN(CCc1ccccc1)Cc1nnnn1C1CCCC1)OCCO3 | -11.1% (inactive)
COc1ccc(-n2nc(C(=O)NCC(=O)NCC3CCCO3)c3ccccc3c2=O)c(OC)c1 (centres undefined) | 0.7% (inactive)
CCCS(=O)(=O)N1CCCC(C(=O)NCCc2ccc(Cl)cc2)C1 (centres undefined) | -3.4% (inactive)
COCCn1c(Cc2ccccc2)nnc1SCC(=O)NC(C)C | -14.6% (inactive)
CCOC(=O)CC(=O)CSc1nc(N)c(C#N)c(-c2ccc(Cl)cc2)c1C#N | 68.4% (active)
COc1ccccc1NC(=O)CN1CCN(CC(=O)Nc2ccc(F)cc2)CC1 | 11.3% (inactive)
C=CCn1cnc2c(c1=O)c1nc3ccccc3nc1n2-c1ccc(Cl)cc1 | 0.8% (inactive)
CS(=O)(=O)N1CCc2cc(-c3csc(NC(=O)Cc4cccs4)n3)ccc21 | 2.8% (inactive)
CC(C)N1C(=O)C2C(C(=O)NC3CCCCC3)C3C=CC2(O3)C1C(=O)NC1CCCCC1 (centres undefined) | 13.7% (inactive)
Nc1nc(F)nc2c1ncn2[C@@H]1O[C@H](CO)[C@@H](O)[C@@H]1O | 42.7% (inactive)
COc1ccc(C(N)=O)cc1N | -1% (inactive)
COc1ccc(C2C(C(=O)N3CCCC3)CC(=O)N2c2ccc(OC)cc2)cc1 (centres undefined) | 1.8% (inactive)
C=C(C)COc1ccc(-c2nc(N)nc(C)c2Oc2ccccc2OC)c(O)c1 | 1.4% (inactive)
O=C(C1CCCN(S(=O)(=O)c2ccc(Br)s2)C1)N1CCCCCC1 (centres undefined) | -15.2% (inactive)
CC1(C)Cc2c(c(N3CCOCC3)nc3snc(Br)c23)CO1 | -11% (inactive)
O=C(CN(C1CCCCC1)S(=O)(=O)c1ccc(Cl)cc1)NCc1cccnc1 | -28.1% (inactive)
Cc1ccc(-n2ncc3c(N4CCCC4)ncnc32)c(C)c1 | 1.2% (inactive)

SMILES | cytotoxicity
COc1ccc(CCNc2nc(-c3sc(N)nc3C)cs2)cc1OC | 16.4% (inactive)
COc1ccc(-c2noc(COc3ccc4ccccc4c3Br)n2)cc1OC | 58% (active)
CCOC(=O)c1[nH]c(C)c(C(=O)Nc2ccc(C)c(F)c2)c1C | 0.8% (inactive)
CCCCN(CC)S(=O)(=O)c1ccc(C(=O)Nc2nnc(COC)o2)cc1 | 3.4% (inactive)
Cn1c(=O)c2c(SCC(=O)N3CCC(Cc4ccccc4)CC3)nc(C3CC3)nc2n(C)c1=O | 4% (inactive)
COc1ccccc1CNC(=O)c1ccc(CNc2c(N3CCCC3)c(=O)c2=O)cc1 | 4.2% (inactive)
C=CCn1c(SCC(=O)NC(=O)NCc2ccco2)nc2sc(C)c(C)c2c1=O | 4.8% (inactive)
C=CCNc1nc(-c2sc(NC(=O)CC)nc2C)cs1 | 31.5% (inactive)
O=C(c1ccc2ccccc2c1)N1CCN(c2ccccc2)CC1 | -11.6% (inactive)
O=C(NCc1cccs1)c1noc2c1CCCC2 | 5.2% (inactive)
CCCC(c1nnnn1CC1CCCO1)N1CCN(c2cc(Cl)ccc2C)CC1 (centres undefined) | 61.1% (active)
O=C(O)C1C2C=CC3(CN(Cc4ccncc4)C(=O)C13)O2 (centres undefined) | -2.7% (inactive)
COc1ccccc1C(=O)N1CCN(S(=O)(=O)Cc2ccccc2)CC1 | -0.3% (inactive)
COC(=O)C1=C(C)N(c2cccc(Cl)c2)C(=O)C1 | -6.2% (inactive)
Cc1nc(NC(=O)c2ccco2)sc1C(=O)Nc1ccc(Br)cc1 | 84% (active)
CCOC(=O)N1CCN(c2c(-c3ccccc3)c3cc(Cl)ccc3[nH]c2=O)CC1 | -2.7% (inactive)
Nc1nnc(SCc2cccnc2)s1 | -0.3% (inactive)
CCCNC(=O)Cc1ncn[nH]1 | 3.6% (inactive)
CN=CC1=C(O)c2ccccc2C1=O | -1.7% (inactive)
COc1ccc(-c2nnc3n2N=C(c2ccccc2)CS3)cc1OC | -3% (inactive)
CCOC(=O)c1ccc(N2C(=O)CC(NC3CCN(C(=O)c4ccc(F)cc4)CC3)C2=O)cc1 (centres undefined) | -19.3% (inactive)
COc1ccc(NC(=O)CN(c2ccccc2)S(=O)(=O)N(C)C)cc1OC | -4.2% (inactive)
Cn1c(-c2ccc3c(c2)OCO3)cnc1NCc1ccccc1 | -4.5% (inactive)
CCOc1ccccc1NC(=O)Cn1nnc(C(=O)NCc2ccco2)c1N | 55.3% (active)
O=C(O)Cn1cnc2scc(-c3cccs3)c2c1=O | 6.1% (inactive)

SMILES | cytotoxicity
O=C(Nc1cccc(-c2nc3ccccc3[nH]2)c1)c1ccco1 | 9.8% (inactive)
CCc1ccc2oc(-c3cccc(NC(=O)c4cccnc4)c3)nc2c1 | 10.6% (inactive)
COc1ccc(C(CC(=O)O)NS(=O)(=O)c2ccc(C)cc2)cc1OC (centres undefined) | -5.1% (inactive)
CCOC(=O)c1[nH]c(C)c(C(=O)N2CCOCC2)c1C | 4.4% (inactive)
CCCCN(CC)S(=O)(=O)c1ccc(C(=O)Nc2nnc(CSC)o2)cc1 | 8.9% (inactive)
OC1(c2cccc(C(F)(F)F)c2)CCN(c2ncnc3c2[nH]c2ccccc23)CC1 | 124% (active)
N=c1c2c(-c3ccccc3)c(-c3ccccc3)oc2ncn1CCN1CCOCC1 | 33.6% (inactive)
Cc1ccc(Nc2nc(CSc3nnnn3-c3ccccc3)cc(=O)[nH]2)cc1 | 23.4% (inactive)
O=C(Oc1ccc2c(c1)OCO2)c1ccncc1 | 12.7% (inactive)
COc1ccccc1-c1nn2c(-c3ccccc3Cl)nnc2s1 | -7.7% (inactive)
O=S(=O)(NCCSc1nnc(-c2ccco2)n1-c1ccccc1)c1ccccc1 | -7.3% (inactive)
Oc1ccc2cccnc2c1 | 4.8% (inactive)
Cc1nnc(SCC(=O)Nc2ncc(Cc3ccc(F)cc3)s2)n1N | -4.8% (inactive)
CC1CCN(c2nc3c(c(=O)[nH]c(=O)n3C)n2Cc2ccccc2Cl)CC1 | 8.5% (inactive)
O=C1CC(c2ccccc2)n2nc(N3C(=O)CCC3=O)nc2N1 (centres undefined) | 2.8% (inactive)
O=C1c2ccccc2C(=O)N1CCN1CCOCC1 | -1.3% (inactive)
O=S(=O)(/C=C/c1ccccc1)n1cnc2ccccc21 | 40.1% (inactive)
COc1ccccc1NC(=O)N(Cc1ccco1)Cc1cc2c(C)ccc(C)c2[nH]c1=O | 33.2% (inactive)
Fc1ccc(Br)cc1C1C=C(c2ccc(Br)s2)Nc2ncnn21 (centres undefined) | 56.5% (active)
c1ccc(-c2nc(N3CCCCCC3)nc(-n3ccnc3)n2)cc1 | -10.1% (inactive)
COc1ccc(Cl)cc1NC(=O)c1cccnc1 | -1.6% (inactive)
Cc1ccc2nc(-c3cccc(NC(=O)c4ccco4)c3)[nH]c2c1 | 65.5% (active)
c1csc(CSc2nc3ccccc3s2)c1 | -17.1% (inactive)
O=C(Nc1ccc2oc(-c3ccccc3)nc2c1)c1ccc2c(c1)OCCO2 | 37% (inactive)
